Screening results (PubChem)
Shiga inhibitor: A qHTS for Small Molecule Inhibitors of Shiga Toxin | inhibition, % at 38.7 µM | 290,000 tested, 9.2% active | Vero cells, Shiga toxin protein synthesis inhibition reporter; in the data active = inhibition mostly above about 28%, no sharp cut-off; inactive = mostly below about 43%; also: 0% is about no effect
FBPA Giardia inh: qHTS Assay for Inhibitors of Fructose-1,6-bisphosphate Aldolase from Giardia Lamblia | A8B2U2 | purified Giardia FBPA | Potency, µM (doses to about 59.6 µM), for the others: at the top dose activity, negative = inhibition, most hits filed as inhibitors | 290,000 tested, 0.71% active; also: potency is read from the fitted curve at half-maximal effect; % is scaled to controls: 0 for no effect and ±100 for the full control effect; nearly all actives have a fitted effect of over 55% in size
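40 nM FBPA preincubated 10 min at RT with compound (up to 57.5 uM final), then substrate plus GAPDH/TPI/NAD/arsenate coupling and diaphorase/resazurin added. Fluorescence read after 20 min at RT, 525/598 nm.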
RE007 growth inh: qHTS Assay for Inhibitors of the HIV-1 protein Vpr; S. pombe RE007 Vpr strain, BacTiter-Glo ATP luminescence, 24 h; Potency, µM (top dose mostly 92.2 µM), for inactives: top-dose activity change, negative = less growth, usual class: inhibitors; 360,000 tested, 0.21% active; AID 651644, 2012; active = well fitted falling curve with a large enough effect; inconclusive = small, poorly fitted or top-dose-only effect; inactive = no such curve, though single readings can be large or run the other way; also: potency is read from the fitted curve at half-maximal effect; % is scaled to controls: 0 for no effect and ±100 for the full control effect; nearly all actives have a fitted effect of over 50% in size
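Fission yeast strain RE007, carrying one chromosomally integrated HIV-1 vpr copy, was seeded at OD 0.01 in PMG+AL medium with 23 nL pinned compound. After 24 h at 30 °C and 99% humidity, viability was read by BacTiter-Glo luminescence.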
Tb PYK inh: qHTS of Trypanosoma Brucei Inhibitors | pyruvate kinase (Trypanosoma brucei), Q57TT1 | TbPYK enzyme, Kinase-Glo Plus ATP luminescence, 45 min | Potency, µM (titrated, usually from 76.8 µM), inactives show top-dose activity, negative = inhibition, hits mostly inhibitors | 410,000 tested, 0.12% active | AID 624173, 2012; also: potency is read from the fitted curve at half-maximal effect; % is scaled to controls: 0 for no effect and ±100 for the full control effect; nearly all actives have a fitted effect of over 50% in size
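Enzyme and substrate buffer are dispensed first and compound is pin-transferred. ADP at 130 uM final then starts the reaction, which runs 45 min at room temperature. Detection reagent is added for 10 min before luminescence is imaged.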
Cycloheximide cs: Cycloheximide Counterscreen for Small Molecule Inhibitors of Shiga Toxin. max response, %. cell reporter, cycloheximide protein synthesis inhibition counterscreen. 300,000 tested, 12% active. AID 2314, 2010; in the data active = max response mostly above about 13%, no sharp cut-off; inactive = mostly below about 14%; also: read at 38.3 µM for the half of the compounds with a filed dose; 0% is about no effect
LmPK inhibitor: qHTS Assay for Inhibitors of Leishmania Mexicana Pyruvate Kinase (LmPK); purified LmPK, Kinase-Glo ATP luminescence, 1 h; 290,000 tested, 0.37% active; AID 1721, 2009; Potency, µM (top dose mostly 57.5 µM), for inactives: at the top dose activity change, negative = inhibition, usual class: inhibitors; also: potency is read from the fitted curve at half-maximal effect; % is scaled to controls: 0 for no effect and ±100 for the full control effect
Target sequence (Q27686 whole entry, looked up): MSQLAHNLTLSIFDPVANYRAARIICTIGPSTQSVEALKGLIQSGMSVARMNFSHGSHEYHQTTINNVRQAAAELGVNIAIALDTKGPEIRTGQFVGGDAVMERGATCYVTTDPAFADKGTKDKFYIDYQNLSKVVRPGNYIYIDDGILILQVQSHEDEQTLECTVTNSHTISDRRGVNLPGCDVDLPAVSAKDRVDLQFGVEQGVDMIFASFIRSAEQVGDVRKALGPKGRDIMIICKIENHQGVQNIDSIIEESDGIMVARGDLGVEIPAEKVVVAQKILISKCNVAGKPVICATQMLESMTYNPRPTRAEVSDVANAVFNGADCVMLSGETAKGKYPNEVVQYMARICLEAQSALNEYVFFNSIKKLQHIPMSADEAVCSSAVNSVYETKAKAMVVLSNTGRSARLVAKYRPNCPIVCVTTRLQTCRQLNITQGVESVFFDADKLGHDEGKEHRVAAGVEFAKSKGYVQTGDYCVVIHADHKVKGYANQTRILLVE
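In 50 mM imidazole pH 7.2 with 7 mM MgCl2, LmPK (0.1 nM) turned over PEP (0.5 mM) and ADP (0.1 mM) for 1 h at room temperature. Luciferase read-out of ATP.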
* hit, by the source's call; ? = inconclusive; · = no result shown; + = active, no number; [ ] = another dose, or the depositor's remark. The full list was thinned out, with hits kept by preference. Unless noted, calls follow the shape of the dose curve; as a rule, active = well fitted curve in the direction sought with a large enough effect; inconclusive = small, poorly fitted or top-dose-only effect, or another doubt; inactive = no such curve, though single readings can be large; an effect the other way counts as inactive or inconclusive.

SMILES	Shiga inhibitor	FBPA Giardia inh	RE007 growth inh	Tb PYK inh	Cycloheximide cs	LmPK inhibitor
COc1ccccc1-c1c(C)nn2c(N)c(-c3ccc(Cl)cc3)cnc12	·	13%	5%	-9%	-3	0%
Cc1ccc(-c2nc(-c3nccc4ccccc34)oc2-c2ccccc2)cc1	98*	-14%	·	3%	22*	-6%
CCOc1ccc(S(=O)(=O)N2CCN(c3cccc(C(F)(F)F)c3)CC2)cc1OCC	·	·	·	3%	·	·
Cc1cc(C)c2c(=O)cc(C(=O)NCc3ccc(S(N)(=O)=O)cc3)oc2c1	·	·	·	0%	·	·
COc1ccc(CCc2nnc(CCC(=O)N(C)Cc3ccncc3C)o2)cc1	70*	6%	5%	0%	22*	-4%
COc1ccc(C(=O)Nc2nc3c(s2)CCCC3)cc1Cl	·	·	·	-3%	·	·
O=c1c(=NNc2ccccc2Cl)c(=O)c2ccccc12	83*	-5%	6%	-12%	41*	16µM*
Cc1nn2c(N)c(-c3ccccc3)cnc2c1-c1ccccc1	31	-12%	4%	0%	17*	-6%
CC(C)C(=O)Nc1nnc(CCc2nnc(NC(=O)C(C)C)s2)s1	15	2%	15%	-4%	-5	1%
CC(=O)c1cnc2c(-c3ccc(Cl)cc3)c(C)nn2c1C	13	3%	-10%	4%	3	0%
CC[C@H](C)[C@H](NC(=O)[C@@H](NC(=O)[C@@H](CC(=O)NO)Cc1ccccc1)[C@@H](C)CC)C(=O)O	15	3%	·	·	-9	·
Cc1ccc(C(=O)NC(=S)Nc2ccccc2C(F)(F)F)cc1C	37*	-7%	-17%	2%	16*	2%
CCOC(=O)N1CCN(CCC(=O)c2ccc(Cl)cc2)CC1	24	-18%	32µM*	-8%	0	-1%
Cc1noc(C)c1C(=O)Nc1ccc(F)cc1F	-9	1%	10%	-5%	7	-1%
CCC(C)NC(=O)Cc1c(C)c2cc3c(cc2oc1=O)OC(C)(C)CC3 (configuration not stated)	63*	2%	-2%	-3%	40*	-2%
CCCCC(=O)N/N=C(C)/C=C/c1ccccc1F	63*	0%	-14%	3%	29*	7%
CCCCN1C(C(=O)Nc2ncccn2)=C(O)c2ccccc2S1(=O)=O	-5	-22%	-11%	-3%	-1	-5%
O=C(NCCc1ccc(F)cc1)C1CCCCC1	42	2%	22%	2%	24*	-4%
O=C(COc1ccccc1Cl)Nc1ccccc1C(=O)N1CCOCC1	29	5%	6%	-21%	18*	4%
COc1ccc(CN2C(=O)c3cccnc3C2=O)cc1S(=O)(=O)N1CCOc2ccc(C)cc21	-4	·	2%	-1%	11	3%
O=C1c2ccccc2C(Nc2ccc3c(c2)OCO3)N1Cc1ccc2c(c1)OCO2 (configuration not stated)	20	?	0%	?	38*	-9%
CCN(CC)Cc1cc(Nc2c3ccccc3nc3c4ccccc4n(C)c23)cc(CN(CC)CC)c1O	·	·	-16%	?	·	·
O=C1OCC(CO)(CO)N=C1NNc1ccccc1[N+](=O)[O-]	58*	-5%	13%	-12%	43*	-12%
O=c1c(-c2ccc(O)cc2O)coc2cc(O)cc(O)c12	6	2%	9%	4%	2	10%
Cc1ccc(Cl)cc1NC(=O)c1cc2ccccc2cc1O	19	-19%	4%	0%	9	2%
SMILES	Shiga inhibitor	FBPA Giardia inh	RE007 growth inh	Tb PYK inh	Cycloheximide cs	LmPK inhibitor
CC1(C(=O)NS(=O)(=O)c2ccc(Cl)cc2)CCN1C(=O)Cc1ccsc1 (configuration not stated)	·	·	4%	5%	·	·
O=C(OCc1nnc(-c2ccccc2)o1)c1cccnc1Cl	26	5%	6%	2%	19*	-5%
CNC(=O)c1cc2ccccc2o1	3	1%	-4%	5%	1	0%
CCN(C(=O)Nc1cccc(Cl)c1)c1ccccc1	-5	1%	4%	-5%	-2	-2%
Cc1nc(C(=O)N/N=C/c2[nH]ncc2Br)cs1	45	-5%	-23%	2%	35*	-1%
O=C(Nc1ccncc1)c1ccc2c(c1)OCCO2	66*	8%	-11%	-1%	31*	-10%
O=C(CNS(=O)(=O)c1ccc2ccccc2c1)OCC(=O)c1ccc(Br)s1	15	-1%	-12%	28%	-1	4%
Cc1ccccc1-c1cnc2c(c1)C(=O)N([C@@H](C)CO)C[C@@H](C)[C@H](CN(C)Cc1ccccc1F)O2	·	·	-3%	-11%	·	·
COc1ccc2nc(NC(=O)Cc3cccs3)sc2c1	152*	-6%	-15%	-16%	51*	0%
Cc1ccc(CNc2ccc(N3CCOCC3)cc2)s1	93*	-7%	-11%	-9%	48*	-17%
CCOC(=O)c1ccc(-n2nc(C)cc2C)cc1	+	-3%	-13%	-4%	15*	-4%
Cc1csc(NC(=O)CCn2c(=O)sc3ccccc32)n1	18	0%	-14%	5%	4	0%
COc1cc(/C=N/Nc2ccc(C(F)(F)F)cn2)ccc1O	127*	-2%	-4%	-5%	31*	3%
CCC1CO/C(=C(\C(Cl)=C(Cl)Cl)[N+](=O)[O-])N1 (configuration not stated)	47	-1%	13%	-1%	10	3%
CCCC(=O)Nc1nc2ccc(C(=O)OCC)cc2s1	73*	8%	17%	-2%	26*	2%
CC(C)(C)n1ncc2c(=O)n(CC(=O)c3ccccc3)cnc21	81*	-6%	-5%	4%	56*	5%
O=C(NCc1ccco1)c1cc2ccccc2c(=O)o1	148*	0%	-27%	2%	67*	5%
COc1ccc(CCNC(=O)c2cc(C)nc3c2c(C)nn3-c2ccccc2)cc1OC	·	·	·	3%	·	·
O=C1Nc2ccccc2-c2nnnn2C1N1CCCCC1 (configuration not stated)	·	·	2%	·	·	·
Cc1cc(SCC(=O)N/N=C/c2ccc(O)c(O)c2)nc2ccccc12	-2	-26%	-11%	-5%	1	13%
O=C(N/N=C/c1ccc(-c2cccc(C(F)(F)F)c2)o1)c1cccc(F)c1	40*	9%	-26%	-3%	32*	4%
CCOc1ccc(CC(=O)NC2CC(=O)N(c3ccc(C)c(C)c3)C2)cc1 (configuration not stated)	·	·	·	-2%	·	·
CCc1ccc(CNC(=O)C2CCCN(S(=O)(=O)N(CC)c3ccccc3)C2)cc1 (configuration not stated)	-5	-3%	-4%	3%	-3	2%
COc1cc(O)oc1C=Nc1ccc(C(F)(F)F)cc1	34*	-8%	4%	-2%	42*	-16%
C/C(=N\N(C)C)C1=C(O)c2ccccc2C1=O	89*	4%	21%	-7%	29*	-4%
